Measurements taken from the supplement of paper PMC13380429.

Tested on: Vero E6 infected with SARS-CoV-2
Experiment: inhibition of SARS-CoV-2 cytopathic effect; higher = more antiviral protection, active = above 15
Conditions: 48 h

Measured: inhibition of SARS-CoV-2 cytopathic effect

CCOc1cc2ncc(C#N)c(Nc3ccc(OCc4cccc(F)c4)c(Cl)c3)c2cc1NC(=O)/C=C/CN(C)C
inactive: 1 nM -1.73% | 8.33 nM -3.51% | 100 nM -7.95% | 833.33 nM -12% | 10000 nM -22%

COC(=O)c1cc(OC)c2c(c1-c1c(C(=O)OC)cc(OC)c3c1OCO3)OCO2 [bifendate]
inactive: 1 nM 1.14% | 8.33 nM 2.56% | 100 nM 3.5% | 833.33 nM 1.43% | 10000 nM 1.73%

CN1CCN(CCc2ccc(Cl)c(Cl)c2)CC1
inactive: 1 nM 0.05% | 8.33 nM 3.18% | 100 nM -0.38% | 833.33 nM 0.92% | 10000 nM -1.14%

O=C(O)[C@H](Cc1c[nH]c2ccccc12)N1C(=O)c2ccccc2C1=O
inactive: 1 nM 2.9% | 8.33 nM 3.8% | 100 nM -0.51% | 833.33 nM -0.14% | 10000 nM 0.14%

Cn1cc(C(F)(F)F)nc1-c1ccc(OCC(O)CNCCOc2ccc(O)c(C(N)=O)c2)cc1 (stereo not given)
inactive: 1 nM -0.25% | 8.33 nM -0.6% | 100 nM 0.3% | 833.33 nM -1.37% | 10000 nM 1.34%

O=C1NC(=O)[C@@H](c2cn3c4c(cccc24)CCC3)[C@@H]1c1c[nH]c2ccccc12 [tivantinib]
inactive: 1 nM -0.36% | 8.33 nM -0.11% | 100 nM -2.57% | 833.33 nM -1.94% | 10000 nM 2.92%

CN1CCN(c2ccc3nc(-c4c(N)c5c(F)cccc5[nH]c4=O)[nH]c3c2)CC1 [dovitinib]
inactive: 1 nM 1.8% | 8.33 nM 0.97% | 100 nM 0.34% | 833.33 nM -1.8% | 10000 nM -0.5%
